In PubChem BioAssay:
The source made the active and inactive calls.

Assays:
[1] = binders of probe aFSTL3 on microarray, primary screen, stem cell growth factor project, biochemical, small-molecule microarray, fluorescence 635/667 (AID 1064); conditions: higher = more signal;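 note: measures binding of the biotinylated anti-FSTL3 antibody to printed compounds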
[2] = binders from COS7 lysate, DM2A8 probe, primary screen, torsin A project, cell lysate, small-molecule microarray, fluorescence 635/667 (AID 1065); conditions: higher = more signal, COS7 lysate expressing mutant human TOR1A
[3] = binders of probe aFGF2 on microarray, primary screen, stem cell growth factor project, biochemical, small-molecule microarray, fluorescence 635/667 (AID 1067); conditions: higher = more signal;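 note: measures binding of biotinylated aFGF2 protein to printed compounds on slides; z-score merges feature fluorescence and signal-to-noise across triplicate slides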
[4] = binders of probe aFGF10 on microarray, primary screen, stem cell growth factor project, biochemical, small-molecule microarray, fluorescence 635/667 (AID 1071); conditions: higher = more signal;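 note: score merges 667 nm spot intensity and signal to noise from triplicate slides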
[5] = biological target: Neurogenic locus notch homolog protein 2 (Homo sapiens) (UniProt Q04721); experiment: Notch2 binders on small-molecule microarrays, primary screen, biochemical, small-molecule microarray, 635 nm fluorescence, stem cell growth factors (AID 1073); conditions: Notch2 binding, higher = more signal
Chain of Neurogenic locus notch homolog protein 2 (Homo sapiens) (Q04721 whole entry, looked up, canonical isoform): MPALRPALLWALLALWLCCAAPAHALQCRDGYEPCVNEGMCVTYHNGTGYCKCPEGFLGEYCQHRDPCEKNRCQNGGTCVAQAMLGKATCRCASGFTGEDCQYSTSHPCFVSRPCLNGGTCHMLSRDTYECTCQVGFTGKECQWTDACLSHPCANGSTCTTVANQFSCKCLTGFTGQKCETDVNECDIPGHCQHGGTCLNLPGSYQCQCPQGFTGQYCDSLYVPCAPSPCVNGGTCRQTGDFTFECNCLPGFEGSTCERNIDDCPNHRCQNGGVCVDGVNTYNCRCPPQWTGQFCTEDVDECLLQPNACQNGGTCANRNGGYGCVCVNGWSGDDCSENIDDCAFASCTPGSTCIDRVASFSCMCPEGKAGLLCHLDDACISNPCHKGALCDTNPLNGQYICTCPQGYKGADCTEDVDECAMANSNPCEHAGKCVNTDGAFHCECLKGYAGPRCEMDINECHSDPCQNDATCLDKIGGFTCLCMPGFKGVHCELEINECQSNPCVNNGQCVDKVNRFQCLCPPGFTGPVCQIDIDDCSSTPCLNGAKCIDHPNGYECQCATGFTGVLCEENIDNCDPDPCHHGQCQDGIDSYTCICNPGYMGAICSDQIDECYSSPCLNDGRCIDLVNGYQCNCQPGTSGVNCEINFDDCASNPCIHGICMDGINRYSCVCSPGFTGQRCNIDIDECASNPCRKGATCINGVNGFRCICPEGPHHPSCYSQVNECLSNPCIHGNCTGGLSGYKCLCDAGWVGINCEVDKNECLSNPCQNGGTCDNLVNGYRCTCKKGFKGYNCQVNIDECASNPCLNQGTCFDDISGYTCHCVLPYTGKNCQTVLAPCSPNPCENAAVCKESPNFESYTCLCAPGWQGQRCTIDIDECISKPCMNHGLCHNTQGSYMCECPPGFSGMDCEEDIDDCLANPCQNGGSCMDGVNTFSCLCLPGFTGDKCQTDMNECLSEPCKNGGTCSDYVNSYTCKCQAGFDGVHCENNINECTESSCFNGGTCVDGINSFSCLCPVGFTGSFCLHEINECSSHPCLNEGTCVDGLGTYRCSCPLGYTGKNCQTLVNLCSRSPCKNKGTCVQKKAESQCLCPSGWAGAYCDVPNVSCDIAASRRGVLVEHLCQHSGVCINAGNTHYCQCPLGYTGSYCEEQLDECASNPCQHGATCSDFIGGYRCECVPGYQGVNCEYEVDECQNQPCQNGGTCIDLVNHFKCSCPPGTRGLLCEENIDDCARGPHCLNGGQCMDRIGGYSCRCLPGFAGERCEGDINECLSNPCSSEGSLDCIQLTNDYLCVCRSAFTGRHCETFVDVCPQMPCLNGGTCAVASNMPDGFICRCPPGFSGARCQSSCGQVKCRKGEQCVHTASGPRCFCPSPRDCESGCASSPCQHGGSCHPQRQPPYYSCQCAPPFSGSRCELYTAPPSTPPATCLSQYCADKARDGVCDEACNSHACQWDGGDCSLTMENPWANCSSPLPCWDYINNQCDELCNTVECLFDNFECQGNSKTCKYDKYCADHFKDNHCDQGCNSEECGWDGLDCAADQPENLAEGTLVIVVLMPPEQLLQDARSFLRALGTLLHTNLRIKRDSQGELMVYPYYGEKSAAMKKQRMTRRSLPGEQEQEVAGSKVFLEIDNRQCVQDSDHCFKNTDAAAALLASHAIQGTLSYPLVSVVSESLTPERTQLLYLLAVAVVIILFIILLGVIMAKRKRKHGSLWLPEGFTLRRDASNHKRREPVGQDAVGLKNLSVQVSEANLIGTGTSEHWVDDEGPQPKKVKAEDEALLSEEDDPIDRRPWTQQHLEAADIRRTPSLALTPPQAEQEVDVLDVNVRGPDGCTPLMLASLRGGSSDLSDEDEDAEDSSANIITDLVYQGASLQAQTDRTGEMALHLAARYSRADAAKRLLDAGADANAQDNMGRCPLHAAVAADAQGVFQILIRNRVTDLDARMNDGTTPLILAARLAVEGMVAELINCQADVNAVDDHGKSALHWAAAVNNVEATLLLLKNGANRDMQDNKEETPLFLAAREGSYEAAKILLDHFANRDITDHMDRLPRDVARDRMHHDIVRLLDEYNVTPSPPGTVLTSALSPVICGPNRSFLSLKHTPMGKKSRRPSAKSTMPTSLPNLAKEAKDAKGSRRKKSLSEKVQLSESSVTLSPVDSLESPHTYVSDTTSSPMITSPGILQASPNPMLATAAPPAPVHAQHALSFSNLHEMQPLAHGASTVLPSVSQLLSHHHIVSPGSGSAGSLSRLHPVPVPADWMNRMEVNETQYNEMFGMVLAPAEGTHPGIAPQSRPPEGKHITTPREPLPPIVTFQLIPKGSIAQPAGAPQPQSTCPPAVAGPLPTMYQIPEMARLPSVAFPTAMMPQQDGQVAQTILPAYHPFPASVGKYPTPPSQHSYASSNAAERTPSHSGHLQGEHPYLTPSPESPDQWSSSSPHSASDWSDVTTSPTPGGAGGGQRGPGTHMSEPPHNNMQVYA

[6] = biological target: Pro-neuregulin-1, membrane-bound isoform (Homo sapiens) (UniProt Q02297); experiment: NRG1 binders on small-molecule microarrays, primary screen, psychiatric disease protein project, biochemical, small-molecule microarray, fluorescence 635/667 (AID 1075); conditions: NRG1 binding, 635 nm fluorescence, higher = more signal;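 note: score combines 667 nm spot fluorescence with signal to noise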
Chain of Pro-neuregulin-1, membrane-bound isoform (Homo sapiens) (Q02297 whole entry, looked up, the tested form may be a part, canonical isoform): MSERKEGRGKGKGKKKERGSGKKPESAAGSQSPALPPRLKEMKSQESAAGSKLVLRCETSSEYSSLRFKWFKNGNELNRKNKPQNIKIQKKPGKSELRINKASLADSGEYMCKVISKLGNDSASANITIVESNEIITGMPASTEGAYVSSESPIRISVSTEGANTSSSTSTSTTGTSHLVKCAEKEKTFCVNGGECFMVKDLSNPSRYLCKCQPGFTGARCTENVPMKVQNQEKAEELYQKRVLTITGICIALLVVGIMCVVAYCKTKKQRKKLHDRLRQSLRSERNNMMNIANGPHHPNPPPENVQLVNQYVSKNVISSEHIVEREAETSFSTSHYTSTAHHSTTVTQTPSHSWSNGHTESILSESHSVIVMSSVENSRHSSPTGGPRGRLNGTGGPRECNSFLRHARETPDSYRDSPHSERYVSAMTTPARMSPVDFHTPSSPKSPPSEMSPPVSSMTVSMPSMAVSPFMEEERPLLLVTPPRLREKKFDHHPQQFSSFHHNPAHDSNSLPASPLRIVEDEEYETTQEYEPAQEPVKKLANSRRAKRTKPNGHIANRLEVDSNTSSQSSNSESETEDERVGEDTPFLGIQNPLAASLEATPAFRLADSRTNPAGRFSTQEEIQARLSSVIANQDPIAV

[7] = test system: Neuregulin-1 EGF-like domain; experiment: binders of neuregulin-1 EGF-like domain, primary screen, biochemical, small-molecule microarray, 635 nm fluorescence (AID 1081); conditions: small-molecule microarray binding, higher = more signal;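 note: binding of the protein to compounds printed on small-molecule microarray slides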
[8] = FRG1 promoter luciferase signal modulators, primary screen, FRG1 inhibition for FSHD, cell-based, C2C12 myotubes, firefly/Renilla luciferase, luminescence (AID 1084); conditions: higher = more signal, called active from +8 up or from −8 down
[9] = binders of probe aFST on microarray, primary screen, stem cell growth factor project, biochemical, small-molecule microarray, fluorescence 635/667 (AID 1086); conditions: higher = more signal;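 note: score merges 667 nm fluorescence with signal-to-noise of each printed compound spot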
[10] = binders of probe aHhip on microarray, primary screen, stem cell growth factor project, biochemical, small-molecule microarray, fluorescence 635/667 (AID 1087); conditions: higher = more signal;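 note: score merges spot fluorescence at 667nm with spot signal to noise ratio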

Compound | composite z-score [1] | composite z-score [2] | composite z-score [3] | composite z-score [4] | composite z-score [5] | composite z-score [6] | composite z-score [7] | z-score [8] | composite z-score [9] | composite z-score [10]
CCCCC[C@H]1OC[C@@]23C=C(Br)[C@@H](CC12)[C@@]1(CO1)C3=O (stereo not given in full) | -0.41 | 0.878 | -0.2 | -0.112 | -0.308 | -0.556 | -0.497 | 0.201 (inactive) | -0.252 | -0.132
C[N+](C)(C)CCCC[C@@H]1NC(=O)[C@@H]2C[C@H](C(=O)NCCCCCCN)[C@H](c3cccc(OCCO)c3)N2C1=O | 2.69 | 2.09 | 0.239 | 0.494 | 0.731 | 2.31 | 1.38 | -0.155 (inactive) | 2.1 | 1.05
COCCOC(=O)N1C(=O)[C@@]2(c3cc(C#CCNC(N)=O)ccc31)[C@H](C(N)=O)[C@H]1C(=O)O[C@H](c3ccccc3)[C@H](c3ccccc3)N1[C@@H]2c1ccccc1OCCO | -0.0102 | 0.176 | -0.0381 | 0.43 | 1.23 | 0.667 | 0.46 | 1.94 (inactive) | 0.931 | 0.107
COc1cc(NN2C(C(O)c3ccco3)C=CC3C(=O)N(C)C(=O)C32)cc(OC)c1OC (stereo not given) | 0.256 | 0.504 | 0.083 | 0.27 | 0.578 | 1.4 | 1.38 | -0.389 (inactive) | 0.775 | 0.837
C=C(/C(=C/C[C@H](OC(C)=O)c1ccc(CO)o1)c1cnc2ccccc2c1)C(C)C | -0.519 | 1.01 | 0.0122 | 1.01 | 1.5 | 1.68 | 1.04 | 0.938 (inactive) | 0.846 | -0.0296
CC(C)=C1C(=O)C(c2ccccc2)=C2CN3C(=O)N(CCc4ccccc4)C(=O)[C@]3(Cc3ccc(C(F)(F)F)cc3)[C@H]21 | 1.11 | -0.192 | 0.0977 | -0.122 | 0.816 | 0.757 | 0.844 | 0.845 (inactive) | 0.693 | 0.281
COCCOC(=O)N1C(=O)[C@@]2(c3cc(C#CC4=CCCCC4)ccc31)[C@H](c1ccccc1OCCO)N1[C@H](c3ccccc3)[C@H](c3ccccc3)OC(=O)[C@H]1[C@@H]2C(=O)NC[C@H](O)c1ccccc1 | -0.223 | 0.123 | -0.0817 | 0.345 | 1.07 | 0.298 | 1.23 | 0.204 (inactive) | 0.635 | 0.115
CC(CO)N1C(=O)[C@@H]2[C@H]3C(=O)OCC=C[C@H]3OC23C=CCN(Cn2nnc4ccccc42)C(=O)[C@@H]13 (stereo not given in full) | 0.12 | -0.699 | -0.207 | -0.729 | -1 | 1.88 | 0.694 | 0.246 (inactive) | -0.391 | -0.0994
CCOC(=O)C[C@H]1[C@H](OC(=O)c2ccccc2-c2ccccc2)[C@@H](NC(=O)c2ccc3ccccc3c2)c2cc(OCCCO)ccc2N1C(=O)c1ccccc1 | -0.421 | 0.483 | -0.0277 | 1.03 | 0.299 | 0.12 | 0.965 | -0.201 (inactive) | 0.0603 | 0.0373
O=C1N(Cc2ccccc2)c2ccccc2C[C@]12N=C(c1ccc(OCCCO)cc1)O[C@@H]2c1ccccc1 | 0.0854 | 0.278 | -0.125 | 0.576 | 0.699 | 0.888 | 1.09 | -0.724 (inactive) | -0.0607 | -0.0994
COc1cccc(C)c1NC(=O)O[C@H]1[C@H](OC(=O)Nc2ccccc2-c2ccccc2)[C@H](OC(=O)Nc2ccccc2-c2ccccc2)[C@@H](OC)O[C@@H]1CO | -0.205 | 0.0513 | 0.137 | 0.542 | 1.46 | 1.46 | 1.14 | 0.379 (inactive) | 1.48 | -0.219
O=C(c1ccccc1)N1C(=O)[C@]2(Cc3ccccc31)N=C(c1ccc(OCCCO)cc1)O[C@@H]2c1ccccc1 | -0.203 | -0.0033 | -0.061 | 0.821 | 0.562 | 1.61 | 1.3 | -1.76 (inactive) | 0.313 | 0.252
COCCOC(=O)N1C(=O)[C@@]2(c3ccccc31)[C@H](c1ccc(O)cc1)N1[C@H](c3ccccc3)[C@H](c3ccccc3)OC(=O)[C@H]1[C@@H]2C(=O)N1CCN(c2ncccn2)CC1 | -0.224 | 0.23 | 0.0019 | 0.644 | 0.618 | 0.647 | 1.07 | -1.27 (inactive) | -0.165 | -0.0903
C=CCN1C(=O)[C@]2(CCC(=O)OC(C)(C)C)N=C(c3ccc(OCCCO)cc3)O[C@@H]2c2ccccc21 | 0.369 | 0.401 | -0.0791 | -0.475 | 0.729 | 0.811 | 0.542 | -2.29 (inactive) | 0.0909 | -0.0994
COc1ccc(CCNC(=O)[C@@]2(Sc3ccc(C)cc3)CC(=O)N(Cc3ccccc3C(F)(F)F)[C@@H]2c2ccc(CO)cc2I)cc1 | 0.673 | -1.11 | -0.156 | 0.116 | -1.11 | 1.99 | 1.01 | -1.08 (inactive) | -0.261 | -0.236
CCOC(=O)C[C@H]1[C@H](OC(=O)c2ccc(C(=O)c3ccccc3)cc2)[C@@H](NC(=O)c2ccc3ccccc3n2)c2cc(OCCCO)ccc2N1C(=O)Cc1ccc(OC)cc1 | -0.379 | 0.123 | -0.0807 | 0.289 | 0.599 | 0.252 | -0.261 | 0.673 (inactive) | 0.121 | 0.0501
CCCCCCCCCCC(O)C1C=CC2C(=O)N(c3ccccc3)C(=O)C2N1Nc1ccc(C#N)cc1 (stereo not given) | 0.356 | 0.179 | -0.0262 | 0.696 | 1.18 | 1.73 | 0.98 | 1.05 (inactive) | 0.647 | 0.0626
O=C(NCCN1CCOCC1)[C@@H]1c2ccccc2C(=O)N(C2Cc3ccccc3C2)[C@H]1c1ccc(CO)cc1 | 0.704 | 0.0352 | -0.163 | -0.465 | -0.168 | 0.855 | 1.25 | -1.39 (inactive) | -0.768 | -0.173
[N-]=[N+]=Nc1ccccc1C[C@]1(C(=O)N2CCOCC2)COC(c2ccc(OCCCO)cc2)=N1 | -0.0495 | 0.713 | -0.0442 | 0.261 | 1.35 | 1.38 | 1.19 | 1.71 (inactive) | 1.28 | -0.0617
CC[C@@H]1O[Si](C(C)C)(C(C)C)c2c1cc(-c1cc(C)c(OC)c(C)c1)nc2-c1ccc(Oc2ccccc2)cc1 | -0.119 | -0.259 | -0.0881 | -0.0323 | 0.0131 | 0.437 | -0.595 | 0.838 (inactive) | -0.0965 | 0.0808
CC(C)(C)OC(=O)CC[C@@]1(C(=O)NCC(O)CO)N=C(c2ccc(OCCCO)cc2)O[C@@H]1c1ccccc1CN=[N+]=[N-] (stereo not given in full) | 0.316 | 1.86 | -0.0249 | 0.426 | 1.49 | 1.01 | 1.48 | 3.3 (inactive) | 0.544 | -0.0994
Cc1ccc(S[C@]2(C(=O)NCC(F)(F)F)CC(=O)N(Cc3cc(C(F)(F)F)cc(C(F)(F)F)c3)[C@@H]2c2ccc(CO)cc2)cc1 | -0.26 | -1.74 | -0.133 | -0.232 | -0.995 | 1.09 | -0.353 | 0.0697 (inactive) | -0.234 | -0.0994
Cc1ccc(S[C@]2(C(=O)NCC(F)(F)F)CC(=O)N(Cc3cc(C(F)(F)F)cc(C(F)(F)F)c3)[C@@H]2c2ccc(CO)cc2I)cc1 | 0.225 | 1.52 | -0.128 | -0.41 | -1.14 | 0.848 | 0.434 | -0.326 (inactive) | -0.666 | -0.409
C=CCC(OC(C)=O)[C@@H]1[C@@H](N(Cc2cccc3ccccc23)C(=O)Cc2ccc(F)cc2)c2cc(OCCCO)ccc2N1C(=O)c1ccc2ccccc2c1 (stereo not given in full) | -0.0968 | -0.0168 | -0.0925 | 0.0597 | -0.108 | -0.398 | -0.691 | -1.72 (inactive) | -0.0779 | 0.0722
CCCCC=C[C@@H](NC(=O)OCc1ccccc1Cl)c1ccccc1 | 0.983 | 0.199 | 0.583 | 0.711 | 1.59 | 1.51 | 1.19 | 1.31 (inactive) | 2.81 | 0.996
C=C(COC)/C(=C/C[C@H](OC(=O)c1ccncc1)c1ccc(CO)o1)c1cnc2ccccc2c1 | 0.138 | 0.47 | -0.124 | 0.741 | 1.21 | 0.98 | 1.14 | 1.29 (inactive) | -0.0236 | -0.113
CCCC[C@@H](O)C1=C(COc2ccccc2)C[C@H]2C(=O)N(Cc3ccccc3)C(=O)[C@H]2[C@H]1CO | -0.123 | 0.195 | -0.147 | 0.479 | 0.339 | 1.01 | 0.426 | -0.791 (inactive) | -0.0226 | -0.449
